Drawing on PubChem BioAssay (EPA / NIEHS), this text covers AC50 and outcome for 4 compounds.

In general, AC50 refers to the concentration at which the activity in the assay is half-maximal.

Records with an inconclusive call do not appear. Calls of active or inactive are those of the source. Rule for the calls, unless noted: active = hit-call score of the fitted dose curve at least 0.9, where 1 is the maximum; inactive = score below 0.9.

A short description of assay [1]: ACEA_ER_80hr: ACEA Biosciences xCELLigence Real-Time Cell Analysis on Estrogen Receptor Agonism for Proliferation (AID 2282667; active = hit-call score of the fitted dose curve at least 0.9, where 1 is the maximum). Conditions: T47D proliferation, impedance (xCELLigence), 80 h. The method in brief:
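Real-time electrical impedance tracked growth of the human breast line T47D, with the 80 h post-dosing value used. Dosing spanned eight 1:4 steps down from a 100 uM final top concentration, run in duplicate.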

A short description of assay [2]: ATG_CRE_CIS: Attagene CIS-FACTORIAL HepG2 Assay for human cAMP Responsive Element (CRE) binding protein 3 (AID 2282926). As to conditions: HepG2 CRE cis-reporter, Attagene multiplexed mRNA; actives raise or lower the signal. Put shortly: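 Assay format: transient reporter transfection of HepG2, 24 h treatment, total RNA isolation with DNase I step. Reporter abundance read by fluorescence after PCR and capillary separation; DMSO-normalised gain or loss fitting.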

The target of assay [3] is CCAAT/enhancer-binding protein beta (Homo sapiens) (UniProt P17676). Nature of the assay: ATG_C_EBP_CIS: Attagene CIS-FACTORIAL HepG2 Assay for human CCAAT/Enhancer Binding Protein (C/EBP) beta (AID 2282927). As to conditions: HepG2 Attagene cis-factorial transcription factor reporter; actives raise or lower the signal. Put shortly:
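HepG2 transiently transfected with multiplexed reporter units under cis-regulatory promoters reporting endogenous C/EBPb activity. After 24 h exposure, reporter mRNA assayed by RT-PCR, fluorescent labelling, HpaI digestion and capillary electrophoresis; bidirectional fitting versus DMSO.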

Assay [4] can be described thus: ATG_CMV_CIS: Attagene CIS-FACTORIAL HepG2 Assay for human CMV (Internal Marker) (AID 2282928).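 Note: endpoint acts as a background internal control marker rather than a target.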 Conditions: HepG2 CMV promoter reporter, transcription factor profiling; actives raise or lower the signal. Put shortly: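 Reporter transcripts from transfected HepG2 cells are isolated after 24 h of chemical dosing, reverse-transcribed and amplified. Fragments labeled with 6-FAM are cut with HpaI and quantified by capillary electrophoresis; DMSO defines baseline.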

For assay [5], the target named is Aryl hydrocarbon receptor (Homo sapiens) (UniProt P35869). Put plainly: ATG_Ahr_CIS: Attagene CIS-FACTORIAL HepG2 Assay for human Aryl Hydrocarbon Receptor (Ahr) (AID 2282930). As to conditions: HepG2 AhR cis-factorial reporter transcription; actives raise or lower the signal. Put shortly: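 HepG2 cells transiently transfected with cis-element-driven multiplexed reporter units; endogenous AhR activity read as reporter mRNA 24 h after dosing, via RT-PCR, 6-FAM labelling, HpaI digestion and capillary electrophoresis. Bidirectional fit relative to DMSO.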
Aryl hydrocarbon receptor (Homo sapiens), sequence (P35869 whole entry, looked up): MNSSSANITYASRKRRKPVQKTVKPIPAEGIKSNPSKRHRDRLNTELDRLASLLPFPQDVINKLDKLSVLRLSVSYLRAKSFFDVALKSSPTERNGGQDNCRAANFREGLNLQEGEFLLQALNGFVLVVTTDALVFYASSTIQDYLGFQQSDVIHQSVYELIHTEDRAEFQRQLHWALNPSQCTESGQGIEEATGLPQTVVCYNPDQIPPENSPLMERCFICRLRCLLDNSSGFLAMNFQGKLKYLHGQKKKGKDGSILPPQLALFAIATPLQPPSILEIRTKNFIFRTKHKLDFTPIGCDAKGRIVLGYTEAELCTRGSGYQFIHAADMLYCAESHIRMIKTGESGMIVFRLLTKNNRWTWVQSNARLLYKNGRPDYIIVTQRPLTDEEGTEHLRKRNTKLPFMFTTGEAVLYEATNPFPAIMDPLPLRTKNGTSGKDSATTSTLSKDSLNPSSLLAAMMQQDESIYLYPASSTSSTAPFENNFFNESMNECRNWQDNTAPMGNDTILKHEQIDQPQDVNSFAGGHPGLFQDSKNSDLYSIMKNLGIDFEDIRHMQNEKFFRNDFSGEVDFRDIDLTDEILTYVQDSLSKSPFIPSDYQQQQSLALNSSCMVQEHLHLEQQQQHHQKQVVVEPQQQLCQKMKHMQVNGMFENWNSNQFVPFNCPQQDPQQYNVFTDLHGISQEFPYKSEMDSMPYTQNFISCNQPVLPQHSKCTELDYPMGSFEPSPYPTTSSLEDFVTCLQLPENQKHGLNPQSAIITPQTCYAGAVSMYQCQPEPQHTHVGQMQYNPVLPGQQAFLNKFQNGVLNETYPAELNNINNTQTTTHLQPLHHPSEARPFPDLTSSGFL

Assay [6] can be described thus: ATG_AP_1_CIS: Attagene CIS-FACTORIAL HepG2 Assay for human Activator Protein 1 (AP-1) (AID 2282931). As to conditions: HepG2 Attagene cis-factorial AP-1 reporter mRNA; actives raise or lower the signal. Put shortly:
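Transient MRTU transfection of HepG2 → 24 h chemical treatment → RNA isolation, RT-PCR, 6-FAM labelling, HpaI digest → capillary electrophoresis. Fit: bidirectional, DMSO negative control.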

A short description of assay [7]: ATG_AP_2_CIS: Attagene CIS-FACTORIAL HepG2 Assay for human Activator Protein 2 (AP-2) (AID 2282932). As to conditions: HepG2 AP-2 cis-reporter, Attagene transcription factor profiling; actives raise or lower the signal. The method in brief:
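Read-out: fluorescent reporter mRNA via RT-PCR and capillary electrophoresis, 24 h post-dose in transiently transfected HepG2. Endogenous factors drive cis-promoter reporters; gain or loss of signal fitted bidirectionally against DMSO.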

The nature of assay [8]: ATG_BRE_CIS: Attagene CIS-FACTORIAL HepG2 Assay for human Bone Morphogenetic Protein (BMP) Response Element (BRE) (AID 2282933). As to conditions: HepG2 BMP response element reporter, Attagene transcription factor profiling; actives raise or lower the signal. The method in brief:
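Endogenous transcription factor activity read in transiently transfected HepG2 cells after 24 h chemical exposure. Bidirectional curve fitting against DMSO; readout is reporter transcript level by RT-PCR with capillary electrophoresis of labelled products.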

Assay [9] has as its target Retinoic acid receptor alpha (Homo sapiens) (UniProt P10276). Nature of the assay: ATG_DR5_RAR_CIS: Attagene CIS-FACTORIAL HepG2 Assay for human Retinoic Acid Receptor Alpha (RARE), DR5 submotif (AID 2282934). Conditions: HepG2 Attagene cis-factorial RARE DR5 reporter, mRNA; actives raise or lower the signal. Put shortly:
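HepG2 cells transiently transfected with multiplexed reporter units; DR5 cis-element drives reporter through endogenous transcription factors. After 24 h dosing, reporter mRNA quantified by RT-PCR, fluorescent labeling, HpaI digestion and capillary electrophoresis; bidirectional fitting versus DMSO.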

In assay [10] the target is Transcription factor E2F1 (Homo sapiens) (UniProt Q01094). Nature of the assay: ATG_E2F_CIS: Attagene CIS-FACTORIAL HepG2 Assay for human E2F Transcription Factor 1 (AID 2282935). As to conditions: HepG2 Attagene cis-reporter, E2F reporter RNA transcripts; actives raise or lower the signal. Put shortly: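 Transient MRTU transfection of HepG2; 24 h compound exposure; RNA → oligo(dT) RT → PCR → FAM label → HpaI cut → CE fluorescence. Gain/loss of signal fit against DMSO.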
Transcription factor E2F1 (Homo sapiens), sequence (Q01094 whole entry, looked up): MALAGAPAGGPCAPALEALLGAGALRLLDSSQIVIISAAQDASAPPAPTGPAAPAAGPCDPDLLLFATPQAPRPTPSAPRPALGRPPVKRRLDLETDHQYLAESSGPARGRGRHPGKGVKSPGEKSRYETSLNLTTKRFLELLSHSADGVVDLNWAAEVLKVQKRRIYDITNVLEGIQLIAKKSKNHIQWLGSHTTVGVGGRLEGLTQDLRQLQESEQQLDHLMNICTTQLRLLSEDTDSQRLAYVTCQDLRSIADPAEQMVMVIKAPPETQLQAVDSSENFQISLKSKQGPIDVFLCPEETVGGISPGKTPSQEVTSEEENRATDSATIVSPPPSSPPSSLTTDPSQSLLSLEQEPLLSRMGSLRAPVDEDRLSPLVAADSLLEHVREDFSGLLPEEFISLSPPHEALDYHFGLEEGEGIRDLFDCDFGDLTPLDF

A short description of assay [11]: ATG_E_Box_CIS: Attagene CIS-FACTORIAL HepG2 Assay for human Enhancer Box (E-box) (AID 2282936). As to conditions: HepG2 E-box cis-reporter transcription, actives raise or lower the signal. Put shortly: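 Transiently transfected HepG2, endogenous TF-driven reporters, 24 h dosing. Readout: RT-PCR plus capillary electrophoresis of fluorescent reporter fragments. Gain or loss of signal fitted bidirectionally against DMSO baseline.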

Assay [12] can be described thus: ATG_M_61_CIS: Attagene CIS-FACTORIAL HepG2 Assay for M61 Transcription Factor (Internal Marker) (AID 2282937). Conditions: HepG2 Attagene CIS-FACTORIAL M61 internal marker reporter; actives raise or lower the signal. Put shortly:
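Human liver HepG2, transient MRTU transfection (cis promoter elements), 24 h compound. Total RNA → oligo(dT) RT → PCR → FAM label → HpaI → CE. Internal background marker; bidirectional fitting, DMSO = baseline.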

Assay [13] is described as follows: ATG_EGR_CIS: Attagene CIS-FACTORIAL HepG2 Assay for human Early Growth Response 1 (EGR1) (AID 2282938). Conditions: HepG2 Attagene CIS-FACTORIAL EGR reporter mRNA; actives raise or lower the signal. Put shortly:
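Transient transfection of human HepG2 with multiple cis-regulated reporter units, chemical exposure 24 h, total RNA isolated. Reverse transcription, PCR, fluorescent labelling and capillary electrophoresis quantify reporter transcripts; activity fitted bidirectionally against DMSO.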

Assay [14] in a line: ATG_M_19_CIS: Attagene CIS-FACTORIAL HepG2 Assay for M19 Transcription Factor (Internal Marker) (AID 2282939). Conditions: HepG2 Attagene CIS-FACTORIAL M19 internal marker reporter; actives raise or lower the signal. The method in brief: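 Internal marker readout, fitted in both directions against DMSO, from HepG2 cells carrying transfected cis-element reporter constructs; RT-PCR and capillary electrophoresis of reporter mRNA after 24 h exposure.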

A short description of assay [15]: ATG_ERE_CIS: Attagene CIS-FACTORIAL HepG2 Assay for Estrogen Response Element (ERE) (AID 2282940). As to conditions: HepG2 ERE cis-reporter, Attagene RNA transcript; actives raise or lower the signal. Put shortly: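 After 24 h compound treatment, RNA from transfected HepG2 cells was reverse-transcribed, reporter cDNA PCR-amplified, FAM-labelled, HpaI-cut and resolved by capillary electrophoresis. ERE-driven cis reporter transcripts reflect endogenous factors; gain or loss scored against DMSO.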

A short description of assay [16]: ATG_Ets_CIS: Attagene CIS-FACTORIAL HepG2 Assay for human Erythroblast Transformation Specific (ETS) (AID 2282941). Conditions: HepG2 ETS cis-reporter transcription, actives raise or lower the signal. Put shortly:
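Bidirectional fit versus DMSO of reporter mRNA signal, detected by RT-PCR and capillary electrophoresis in HepG2 cells transiently transfected with cis-element reporters and dosed 24 h.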

For assay [17], the target named is Hepatocyte nuclear factor 3-beta (Homo sapiens) (UniProt Q9Y261). Nature of the assay: ATG_FoxA2_CIS: Attagene CIS-FACTORIAL HepG2 Assay for human Forkhead box A2 (FOXA2) (AID 2282942). As to conditions: HepG2 cis-reporter transcription factor activity, 24 h; actives raise or lower the signal. The method in brief: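 Transient MRTU transfection of HepG2 liver cells; 24 h treatment; total RNA → oligo(dT) RT → PCR → FAM primer extension → HpaI cut → CE. Bidirectional fit vs DMSO.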
Hepatocyte nuclear factor 3-beta (Homo sapiens), sequence (Q9Y261 whole entry, looked up): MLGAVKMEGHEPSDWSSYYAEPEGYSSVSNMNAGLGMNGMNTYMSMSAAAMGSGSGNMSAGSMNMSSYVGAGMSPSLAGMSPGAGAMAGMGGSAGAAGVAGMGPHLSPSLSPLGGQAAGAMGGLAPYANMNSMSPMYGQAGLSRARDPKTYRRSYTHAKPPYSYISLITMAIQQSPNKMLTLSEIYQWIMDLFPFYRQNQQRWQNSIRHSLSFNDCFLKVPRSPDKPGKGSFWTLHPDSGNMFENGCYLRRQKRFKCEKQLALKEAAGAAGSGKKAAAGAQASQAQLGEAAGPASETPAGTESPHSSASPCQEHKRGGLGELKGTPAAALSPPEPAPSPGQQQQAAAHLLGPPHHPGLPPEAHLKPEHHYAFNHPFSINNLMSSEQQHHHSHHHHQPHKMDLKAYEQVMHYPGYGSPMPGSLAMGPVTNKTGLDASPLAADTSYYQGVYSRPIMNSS

Assay [18] can be described thus: ATG_FoxO_CIS: Attagene CIS-FACTORIAL HepG2 Assay for human Forkhead box O (FoxO) (AID 2282943). As to conditions: HepG2 Attagene cis-reporter, FoxO element, mRNA; actives raise or lower the signal. The method in brief: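 HepG2 cells transiently transfected with cis-element-driven reporter units report endogenous FoxO activity. After 24 h chemical exposure, reporter mRNA quantified by RT-PCR, fluorescent labeling, HpaI digestion and capillary electrophoresis; bidirectional fit versus DMSO.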

Assay [19] is described as follows: ATG_GATA_CIS: Attagene CIS-FACTORIAL HepG2 Assay for human GATA Binding Protein (AID 2282944). Conditions: HepG2 GATA cis-element reporter, Attagene multiplex mRNA; actives raise or lower the signal. Put shortly:
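Reporter transcripts from a GATA cis-regulated unit, among multiplexed reporters in transfected HepG2 cells, were measured by RT-PCR with capillary electrophoresis after 24 h dosing. Induction or loss scored relative to DMSO.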

The nature of assay [20]: ATG_DR4_LXR_CIS: Attagene CIS-FACTORIAL HepG2 Assay for human Liver X Receptor (LXR), DR4 submotif (AID 2282929). Conditions: HepG2 Attagene DR4 cis-reporter, mRNA transcription; actives raise or lower the signal. Put shortly: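 HepG2, transient MRTU transfection, cis-element (DR4) promoter; 24 h compound exposure; total RNA → oligo(dT) RT → PCR → 6-FAM primer extension → HpaI cut → CE. Gain/loss vs DMSO, bidirectional fit.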

Retinoic acid receptor alpha (Homo sapiens), sequence (P10276 whole entry, looked up): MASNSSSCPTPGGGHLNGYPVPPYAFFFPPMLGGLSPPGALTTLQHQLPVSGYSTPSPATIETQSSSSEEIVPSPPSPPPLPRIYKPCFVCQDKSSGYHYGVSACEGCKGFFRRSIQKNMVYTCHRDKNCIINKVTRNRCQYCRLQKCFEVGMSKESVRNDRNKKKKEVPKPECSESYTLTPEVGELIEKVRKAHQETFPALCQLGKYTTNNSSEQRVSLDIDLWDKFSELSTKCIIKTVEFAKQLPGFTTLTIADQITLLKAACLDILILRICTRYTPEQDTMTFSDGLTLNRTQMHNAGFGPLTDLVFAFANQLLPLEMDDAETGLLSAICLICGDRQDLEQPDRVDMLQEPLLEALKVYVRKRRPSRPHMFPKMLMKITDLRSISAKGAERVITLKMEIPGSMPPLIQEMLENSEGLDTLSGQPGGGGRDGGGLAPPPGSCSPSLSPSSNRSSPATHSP
CCAAT/enhancer-binding protein beta (Homo sapiens), sequence (P17676 whole entry, looked up): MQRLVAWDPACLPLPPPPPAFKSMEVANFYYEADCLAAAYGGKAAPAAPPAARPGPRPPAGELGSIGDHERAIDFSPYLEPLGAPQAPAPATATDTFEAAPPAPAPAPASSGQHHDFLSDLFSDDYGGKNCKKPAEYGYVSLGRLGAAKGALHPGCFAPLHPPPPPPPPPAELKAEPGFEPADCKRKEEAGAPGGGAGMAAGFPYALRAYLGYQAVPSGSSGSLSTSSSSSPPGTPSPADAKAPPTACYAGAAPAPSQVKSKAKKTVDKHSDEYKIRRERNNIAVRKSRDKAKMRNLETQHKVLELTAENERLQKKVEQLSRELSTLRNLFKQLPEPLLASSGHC

With `O=C1OC(=O)c2ccc3c4c(ccc1c24)C(=O)OC3=O`, the half-maximal activity concentration (AC50) in assay [1] is 0.0537 µM (active). Also, the compound was classed as inactive in assay [2], in assay [3], in assay [4], in [5], in assay [6] and in assay [7]. Besides, the compound was classed as inactive in [8], in assay [9], in [10], in assay [11], in [12] and in [13]. Also, the outcome in assay [14], in assay [15], in assay [16], in assay [17], in [18] and in assay [19] was inactive.
For the compound `CCN(CC)c1ccc(N=Nc2ccccc2)cc1`, the AC50 in assay [1] was 50 µM (active); in [5] it was 5.68 µM (active); in assay [6], 72.7 µM (active); in [8], 78.8 µM (active); in assay [11], 20.9 µM (active); in assay [13], 12.3 µM (active). Moreover, the AC50 in assay [17] was 26.9 µM (active). The result in assay [2], in assay [3], in assay [4], in assay [20], in [7] and in assay [9] was inactive. Besides, the result in assay [10], in assay [12], in [14], in assay [15], in assay [16] and in [18] was inactive. Also, the outcome in assay [19] was inactive.
With `CC(C)OC=O`, the compound was classed as inactive in assay [1], in [2], in [3], in assay [4], in assay [5] and in [6]. Also, the result in assay [7], in assay [8], in assay [9], in [10], in [11] and in [12] was inactive. The compound was classed as inactive in assay [13], in [14], in assay [15], in assay [16], in assay [17] and in assay [18]. Besides, in [19], the result was inactive.
As to `NC(O)(C(F)(F)F)C(F)(F)F`, the compound was classed as inactive in [1], in [2], in assay [3], in assay [4], in [20] and in assay [6]. Moreover, the outcome in assay [7], in assay [8], in [9], in assay [10], in [11] and in assay [12] was inactive. In addition, the compound was classed as inactive in assay [13], in assay [14], in [15], in assay [16], in [17] and in assay [18]. Besides, in [19], the call was inactive. The AC50 in assay [5] was 126 µM (active).
